Screen size: about 3,600 compounds; about 900 (25%) were called active. The rule behind the calls is not given here. Not all results are given here. Entries that show only a call come without a potency. Potency and affinity values are given separately.

We go through 109 compounds from PubChem BioAssay AID1117361 (Southern Research Institute, 2015).

For the experiment, the target named is Protein Tat (Human immunodeficiency virus type 1 group M subtype B (isolate HXB2)) (UniProt P04608). In words: HIV-1 Tat–TAR interaction blockers – biochemical, fluorescence polarization, FAM-labeled TAR RNA, counter-screen for Vif-APOBEC3G degradation inhibitor project, dose response (AID 1117361). As to conditions: Tat-TAR RNA binding; series mostly up to 100 µM. (In general: In fluorescence polarisation assays a small probe gives low polarisation when free and higher when bound to something large.)
Consider `CC(=O)c1ccc(NC(=O)C(C)OC(=O)C(C)Oc2cccc(C)c2)cc1` (centres undefined), for which the result was inactive.
The entry for `CCCn1nc(C(=O)Nc2cc(C(=O)OC)ccc2C)c2ccccc2c1=O` is “inactive”.
Consider `Cc1ccc([N+](=O)[O-])cc1NC(=O)CCSc1ccc(Cl)cc1`, for which the call was inactive.
On to `CCCCN1C2=C(C(=O)CC(C)(C)C2)C(c2ccccc2)C2=C1c1ccccc1C2=O` (centres undefined), for which the compound was called inactive.
The entry for `Cc1cc(C)cc(N(C(C)C(=O)Nc2c(C)n(C)n(-c3ccccc3)c2=O)S(C)(=O)=O)c1` (centres undefined) is “inactive”; for `COC(=O)Cc1csc(Nc2c(C)n(C)n(-c3ccccc3)c2=O)n1` it is “inactive”.
The entry for `Cc1c(NC(=O)c2cc(-c3cccs3)on2)c(=O)n(-c2ccccc2)n1C` is “inactive”; for `CC1=C/C(=N\OS(=O)(=O)c2ccccc2)C=CC1=O` it is “inactive”.
In the case of `Cc1cc(C(=O)Nc2ccc(S(=O)(=O)Nc3onc(C)c3C)cc2)cs1`, the compound was classed as inactive.
The entry for `COC(=O)c1ccc(Cn2c(C)cc(C)[n+]2C)o1` is “inactive”; for `CCOc1ccc2nc(SCc3ccc(C(=O)OC)o3)[nH]c2c1` it is “inactive”.
As for `COc1ccccc1N1CCN(C(=O)c2ccoc2C)CC1`, the outcome was inactive.
The entry for `COc1ccc(S(=O)(=O)N2CCN(C(=O)c3cc4c(s3)CCC4)CC2)cc1` is “inactive”; for `O=C(c1ccco1)N(CCC(c1ccccc1)c1ccco1)Cc1ccc(F)cc1` (centres undefined) it is “inactive”; for `Cc1cccc(OCCC(=O)Nc2c(C)n(C)n(-c3ccccc3)c2=O)c1` it is “inactive”.
Under `Cc1c(NC(=O)COC(=O)c2ccccc2Cl)c(=O)n(-c2ccccc2)n1C` stands “inactive”; under `CCOC(=O)Nc1cc(C)c(Cl)cc1OC`, “inactive”; under `Nc1cc(C(=O)O)ccc1N1CCCCC1`, “inactive”.
The entry for `CC(C)(C)NC(=O)c1cc([N+](=O)[O-])ccc1N1CCCCC1` is “inactive”; for `Cc1ccc(Cn2c(SCC(C)C)nc3c2c(=O)n(C)c(=O)n3C)cc1` it is “inactive”.
In the case of `CCn1c(C)cc(=S)c2ccccc21`, the call was inactive.
On to `CCN(CC(=O)Nc1ccc(NC(C)=O)cc1)C(=O)C1CCCC1`, for which the call was inactive.
The entry for `O=C(Cn1c2[n+](c3ccc(C(F)(F)F)cc31)CCCCC2)Nc1c(F)cccc1F` is “inactive”; for `Cc1ccc(C(=O)Nc2nc(=O)n(C(=O)c3ccccc3C)s2)cc1` it is “inactive”.
Under `CCS(=O)(=O)c1ccc2oc(Nc3cccc(OC)c3)nc2c1` stands “inactive”; under `Cc1nn(Cc2ccccc2)c(C)c1NC(=O)Cn1nc([N+](=O)[O-])c(Cl)c1C`, “inactive”.
The entry for `O=c1[nH]nc(Cc2ncc(C(F)(F)F)cc2Cl)c2ccccc12` is “inactive”; for `N#Cc1nc(COc2ccc(Cl)cc2Cl)oc1N1CCOCC1` it is “inactive”; for `COc1ccc(N2CCN(c3oc(COc4ccc(Cl)cc4Cl)nc3C#N)CC2)cc1` it is “inactive”.
Take `O=C1CN(C(=O)CSc2nnc(C3CC3)n2-c2ccccc2)c2ccccc2N1`: the call was inactive.
The entry for `Cc1nc(Nc2ccc(S(N)(=O)=O)cc2)sc1C(=O)Nc1ccccc1` is “inactive”.
Regarding `O=C(Nc1cnccn1)c1csc2ccccc12`, the compound was called inactive.
Under `Clc1ccc2c(c1)nc1n2CCCC1` stands “inactive”; under `COc1ccc(CCNS(=O)(=O)CCNC(=O)c2ccc3c(c2)OCO3)cc1`, “inactive”; under `O=C1NCC(O)=C1C=NC12CC3CC(CC(C3)C1)C2`, “inactive”.
`CCn1ncc(/C=N/NS(=O)(=O)c2ccc(Cl)cc2)c1C`: the result was inactive.
Under `C=CCN(CC=C)S(=O)(=O)c1ccc(C(=O)Nc2nnc(COC)o2)cc1` stands “inactive”; under `Cc1cccc(OCc2nc(C)cc(=O)[nH]2)c1`, “inactive”; under `O=C(CNC(=O)c1ccc(Cl)cc1Cl)OCc1nnc(-c2ccccc2Br)o1`, “inactive”.
In the case of `Clc1ccc(-c2ccc(SCc3ccccn3)nn2)cc1`, the outcome was inactive.
The entry for `CCCOc1ccccc1C1CC(=O)NC2=C1C(=O)CCC2` (centres undefined) is “inactive”; for `COc1ccccc1-c1nnc(SCC(=O)NCc2c(C)c(Cl)cc(C(C)C)c2O)o1` it is “inactive”; for `N#CC(C(=O)NCc1ccco1)c1nc2ccccc2nc1N1CCOCC1` (centres undefined) it is “inactive”.
The entry for `O=C(Cn1c(=O)[nH]c2ccccc2c1=O)N1CCN(c2cccc(Cl)c2)CC1` is “inactive”; for `Cc1ccnc(-n2c(CCN3C(=O)c4ccccc4C3=O)nc3ccccc3c2=O)c1` it is “inactive”.
Under `CC(C)C(NC(N)=O)C(=O)NC1CCCCC1` (centres undefined) stands “inactive”; under `O=C(O)c1cccc(CSc2nnc(COc3ccccc3)o2)c1`, “inactive”; under `COc1cc2c(cc1OC)C(=O)C(Br)CC2` (centres undefined), “inactive”.
Turning to `COc1cc(NC(=O)NCCN2CCN(c3ccc(Cl)cc3)CC2)ccc1C`, the compound was classed as inactive.
Turning to `Cc1ccc(NS(=O)(=O)c2ccc(OCC(=O)Nc3cccc([N+](=O)[O-])c3)c(C)c2)cc1`, the call was inactive.
The entry for `COc1cc(CCC(=O)Nc2cccc(C(F)(F)F)c2)cc(OC)c1OC` is “inactive”.
Under `CCNC(=S)Nc1ccc(N(c2ccccc2)C(C)C)cc1` stands “inactive”; under `O=C(Cn1cnc2c(nnn2Cc2ccc(Cl)cc2)c1=O)NCc1ccco1`, “inactive”.
The entry for `CCOC(=O)c1cc2c(n(-c3ccccc3)c1=O)CC(C)(C)CC2=O` is “inactive”; for `CC1Cc2ccccc2N1C(=O)C1CCN(S(=O)(=O)Cc2ccccc2)CC1` (centres undefined) it is “inactive”; for `CC1Cc2ccccc2N1Cc1nc2cc(C(F)(F)F)ccc2c(=O)[nH]1` (centres undefined) it is “inactive”.
Regarding `CCOc1cccc(C(=O)Nc2ccccc2OC(F)F)c1`, the outcome was inactive.
The entry for `CCC1(CC)C(=O)NC(=O)NC1=NCCc1ccc(O)cc1` is “inactive”; for `Cc1noc(C)c1S(=O)(=O)Nc1ccc2c(c1)C(=O)N([C@@H](C)CO)C[C@H](C)[C@@H](CN(C)Cc1ccc(C(F)(F)F)cc1)OCCCC[C@H](C)O2` it is “inactive”.
The entry for `COc1cccc(-c2nc(-c3cccs3)no2)c1` is “inactive”; for `CCCCCOc1ccc(C2C(C(C)=O)=C(C)Nc3ncnn32)cc1OC` (centres undefined) it is “inactive”; for `Cc1ccc(NC(=O)CCCCCC2NC(=O)NC2C)cc1` (centres undefined) it is “inactive”.
Under `N#Cc1ccccc1NC(=O)CNc1ccc(Cl)c(C(F)(F)F)c1` stands “inactive”; under `CC1CC(C)CN(C(=O)CSCC(=O)O)C1` (centres undefined), “inactive”; under `CC(C)C(c1nnnn1C1CCCCC1)N1CCN(c2ncccn2)CC1` (centres undefined), “inactive”.
Consider `O=C(CSc1c(Cl)cccc1Cl)N1CCC(c2nc3ccccc3s2)CC1`, for which the outcome was inactive.
The entry for `CCN1CCC(=NNC(=O)CC23CC4CC(CC(C4)C2)C3)CC1` is “inactive”; for `CCCCCCNS(=O)(=O)c1ccccc1Br` it is “inactive”.
The entry for `CCCC1(C(=O)O)NC(c2ccc(OC)cc2O)C2C(=O)N(c3ccc(OC)cc3)C(=O)C21` (centres undefined) is “inactive”; for `Cc1cccc2sc(NNC(=O)c3ccc(S(=O)(=O)N4CC(C)CC(C)C4)cc3)nc12` (centres undefined) it is “inactive”; for `Cc1cc(NC(=O)CC(CN(C)S(=O)(=O)c2ccccc2)c2ccccc2)no1` (centres undefined) it is “inactive”.
The entry for `COc1cccc(-c2nnc(SCC(=O)N3CCOCC3)o2)c1` is “inactive”; for `Cc1occc1-c1nnc(SCC(=O)N(C)C)o1` it is “inactive”; for `COc1ccc(N(C(=O)c2ccccc2OC)C2C=CS(=O)(=O)C2)c(OC)c1` (centres undefined) it is “inactive”.
`COc1ccc(S(=O)(=O)N(CC(=O)O)c2ccccn2)cc1`: the result was inactive.
Under `Cn1ccnc1Sc1ccc(/C=N/NC(=O)c2ccccc2O)cc1[N+](=O)[O-]` stands “inactive”.
The entry for `O=[N+]([O-])c1ccccc1NC(=S)N/N=C/c1ccc(O)c(O)c1` is “inactive”; for `Cc1cc(NC(=O)Cn2cnc3c(nnn3-c3cccc(F)c3)c2=O)no1` it is “inactive”; for `C/C(=N\OCC(=O)NC12CC3CC(CC(C3)C1)C2)c1cc2ccccc2o1` it is “inactive”.
The entry for `CC1CCC(NC(=O)CCS(=O)(=O)c2ccc3c(c2)CCN3C(=O)C2CC2)CC1` (centres undefined) is “inactive”; for `CN1CCN(NC(=O)c2ccc(S(=O)(=O)N3CC4(C)CC3CC(C)(C)C4)cc2)CC1` (centres undefined) it is “inactive”.
As to `COc1cc(NC(=O)CCn2c(=O)[nH]c3ccsc3c2=O)cc(OC)c1`, the result was inactive.
Under `O=C(O)CCCCC1SCC2NC(=O)NC21` (centres undefined) stands “inactive”.
Regarding `CCCN(CCC)CCCNC(=O)c1cn(CCOC)c(=O)c2c1c1ccccc1n2C`, the call was inactive.
The entry for `Cc1cc(NC(=O)C2CCCC2)n(-c2nc3ccccc3[nH]2)n1` is “inactive”; for `O=C1CCCCC1Oc1ccc2ccc(=O)oc2c1` (centres undefined) it is “inactive”; for `Cc1cc(-c2[nH]nc3c2C(c2cccc(O)c2)C(C#N)=C(N)O3)c(C)s1` (centres undefined) it is “inactive”.
Under `CSc1ccc(C2C(C#N)=C(N)Oc3c2ccc(=O)c2c(C)oc(C)c32)cc1` (centres undefined) stands “inactive”.
The entry for `N=C(N)c1ccc(N=Nc2c(O)ccc3c2[nH]c2ccccc23)cc1` is “inactive”; for `CCOC(=O)c1cc2ccc(OC)c(OC)c2c(=O)s1` it is “inactive”.
For `CCOC(=O)CSc1nc(CC)nc2ccccc12`, the outcome was inactive.
Take `CC(c1nnnn1C1CCCCC1)N(Cc1ccccc1)Cc1cccnc1` (centres undefined): the compound was called inactive.
Regarding `Cc1cccc(C(=O)Nc2nnc(Cc3c[nH]c4ccccc34)s2)c1`, the outcome was inactive.
The entry for `CC(=O)c1ccc(S(=O)(=O)Nc2cccc(-c3ccc(N4CCOCC4)nn3)c2)cc1` is “inactive”; for `CCNS(=O)(=O)c1ccc(-c2ccc(-n3cnnn3)cc2)cc1` it is “inactive”.
Under `CCC(C)n1c(-c2cccc(S(=O)(=O)N3CCOCC3)c2)n[nH]c1=S` (centres undefined) stands “inactive”; under `O=C(Oc1cccnc1)c1ccc(Cl)cc1`, “inactive”.
The entry for `Cc1ccc(S(=O)(=O)N2CCCC2C(=O)N(C)Cc2cccs2)cc1` (centres undefined) is “inactive”; for `Cc1cc(O)c(C(C)C)cc1NC1=NS(=O)(=O)c2ccccc21` it is “inactive”; for `CCCCS(=O)CC(O)COCC` (centres undefined) it is “inactive”.
On to `Cc1cc(Cl)c(S(=O)(=O)NCC2CCCO2)cc1OCC(=O)NC1CCCCC1` (centres undefined), for which the result was inactive.
Under `CC(C)(C)c1ccccc1OCCOCCSc1ncccn1` stands “inactive”.
Under `O=C(CCCc1ccccc1)N1CCN(c2ccc([N+](=O)[O-])cc2)CC1` stands “inactive”; under `CC(C)OC(=O)/C(=C\C=C\c1ccccc1)NC(=O)c1ccccc1`, “inactive”; under `O=C(CCc1ccc(S(=O)(=O)N2CCOCC2)cc1)OCc1nc2ccccc2s1`, “inactive”.
Under `O=C1c2ccccc2C(Nc2ccc(F)c(Cl)c2)N1c1ccccn1` (centres undefined) stands “inactive”.
On to `CCn1c(SCC(=O)n2c(C)c(C)c3ccccc32)nnc1-c1ccco1`, for which the compound was called inactive.
Under `CCCCC(=O)Nc1ccc(NC(=O)c2ccc3c(c2)OCO3)cc1OC` stands “inactive”; under `NC(=O)c1ccccc1NC(=O)/C=C/c1ccc(Cl)cc1`, “inactive”.
